USP30 block – inhibitors of human USP30 deubiquitinase; Q70CQ3; AID 1645860; purified USP30, Ub-rhodamine cleavage fluorescence; inhibition, % at 25 µM; hit rate 5.3% among 47,000
USP28 block – inhibitors of human USP28 deubiquitinase; Q96RU2; purified USP28, Ub-rhodamine cleavage fluorescence, 30 min; inhibition, % at 25 µM; hit rate 3% among 47,000; AID 1645857
USP17 block – human USP17-like deubiquitinase inhibition | A8MUK1 | purified USP17, Ub-rhodamine cleavage fluorescence, 3 h | inhibition, % at 50 µM | hit rate 6.5% among 47,000 | AID 1645855
Target sequence (A8MUK1 whole entry, looked up): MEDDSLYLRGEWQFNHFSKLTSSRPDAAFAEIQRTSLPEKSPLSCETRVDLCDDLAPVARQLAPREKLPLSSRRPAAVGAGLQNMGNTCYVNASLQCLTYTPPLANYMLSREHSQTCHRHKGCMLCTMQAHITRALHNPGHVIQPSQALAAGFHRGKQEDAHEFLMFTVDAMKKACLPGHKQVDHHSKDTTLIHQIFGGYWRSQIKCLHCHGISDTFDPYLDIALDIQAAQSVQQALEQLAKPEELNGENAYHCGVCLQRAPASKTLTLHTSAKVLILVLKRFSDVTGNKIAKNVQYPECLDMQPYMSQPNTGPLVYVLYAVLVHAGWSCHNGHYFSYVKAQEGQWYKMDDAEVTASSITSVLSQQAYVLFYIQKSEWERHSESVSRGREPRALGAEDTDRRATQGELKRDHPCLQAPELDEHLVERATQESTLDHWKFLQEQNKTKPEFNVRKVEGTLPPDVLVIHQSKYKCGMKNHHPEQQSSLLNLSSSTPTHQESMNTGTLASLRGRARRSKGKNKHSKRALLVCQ
* marks the source's active call; other numbers are inactive results; i = inactive; . = no result shown. Compounds with a hit are over-represented: about 11% of the library has one in this group of screens. No stated cut-off is given here; in the data, active means inhibition above about 30%; inactive means the rest.

SMILES	USP30 block	USP28 block	USP17 block
COc1ccc(-c2nonc2NC(=O)Cc2ccccc2)cc1	19	-26	11
COc1cccc(NC(=O)c2cc(CN3CCCC3)on2)c1	-15	21	-3
Cc1nc2c(C)cccn2c(=O)c1Cc1nnc(SCC(=O)Nc2ccccc2)n1C	33*	-4	36*
Cc1nnc(NC(=O)C(=O)c2cc(C)n(-c3ccc(Cl)cc3)c2C)s1	-42	25	43*
Cc1ccccc1NC(=O)C1(N(Cc2ccco2)C(=O)c2cccnc2)CCCCC1	5	4	3
COc1ccc2c(CCNC(=O)CSc3nnnn3-c3ccccc3F)c[nH]c2c1	-114	-18	0
Cc1cccc2cc(CN(Cc3ccc4c(c3)OCO4)C(=O)NCc3ccccc3)c(=O)[nH]c12	36*	23	20
COc1ccccc1-c1noc(C2CCCN2C(=O)Nc2cccc(C)c2C)n1 (configuration not stated)	49*	8	23
Cn1ncc2c(NCc3ccccc3)nc(NCCO)nc21	0	-8	-8
Cc1c(C(=O)OC(C)C)oc2c1C(=O)CC(c1ccccc1F)C2 (configuration not stated)	9	-3	11
O=C(Cn1cc(SCc2ccccc2Cl)c2ccccc21)N1CCCC1	14	23	32*
NCCn1nc(C2CCN(C(=O)Cc3cccc(F)c3)C2)c2cccnc21 (configuration not stated)	26	9	37*
Cc1ncncc1C(=O)N1CC[C@H]2NC(=O)c3ccccc3OCC/C=C/C[C@H]2C1	-17	-2	-2
Cc1ccc(C(C)C)cc1OCC(=O)Nc1nc2ccccc2[nH]1	17	4	8
CN1CCOCC2(CCCN(C(=O)c3ccccc3F)C2)C1 (configuration not stated)	0	-2	-8
Cc1cc(Cl)ccc1S(=O)(=O)NCc1nc(C(=O)N2CCCC2)c(C)o1	-13	-13	-13
CC1CCc2c(cc(-c3ccccc3)n2-c2ccc(C(=O)O)cc2)C1 (configuration not stated)	-336	-75	-35
Cc1ccccc1CNS(=O)(=O)c1cc(-c2[nH]ncc2C(=O)N(C)C)oc1C	-25	-15	-10
NC(=O)C1CCN(Cc2nc(-c3ccc(Cl)cc3)no2)CC1	10	2	8
CNC(=O)c1c(Br)cnn1-c1ccc(C)cc1	.	.	39*
CCc1nc2ccc(C(=O)NCc3ccc(OC)cc3)cc2nc1CC	-7	11	12
CCOC(=O)C1=C(COc2ccccc2F)NC(=O)NC1C (configuration not stated)	-2	-1	20
COc1ccc(C(=O)O)cc1S(=O)(=O)N(C)CCc1cccnc1	24	12	3
CCOc1cc(C2C3=C(CC(c4ccccc4)CC3=O)Nc3ccccc3N2C(C)=O)ccc1OCc1ccc(Cl)cc1 (configuration not stated)	0	1	-8
Cc1cc(=O)oc2cc(NC(=O)c3ccccc3C(=O)O)ccc12	.	.	9
SMILES	USP30 block	USP28 block	USP17 block
O=C(CSc1n[nH]c2nc3ccccc3n12)Nc1ccc2c(c1)OCO2	1	37*	-28
CC1CCc2sc(NC(=O)c3ccccc3Oc3ccccc3)c(C(N)=O)c2C1 (configuration not stated)	21	6	83*
CN1CCN(C(=O)c2cc(-c3cccnc3)n(-c3ccc(F)cc3)n2)CC1	1	-2	2
CCOc1ccc(Cc2nc(-c3ccc4nnc(C)n4c3)no2)cc1	3	-1	0
CNc1nc(C2CCCN(S(=O)(=O)C3CCCC3)C2)nc2c1CN(C)CC2 (configuration not stated)	-98	-27	-36
COc1ccc(COc2ccc(-n3cnnn3)cc2)cc1F	-29	-8	-7
COc1cc(/C=C(/C(=O)O)c2ccc(-c3ccccc3)cc2)cc(OC)c1OC	-47	-17	38*
COc1ccc(C(=O)c2nnn(-c3ccc(OC(F)(F)F)cc3)c2C)cc1	25	28	19
O=C(Nc1nc2cc3c(cc2s1)OCCO3)C1CCCCC1	13	22	11
COc1ccc(CCNC(=O)Cn2c(=O)c3sccc3n(Cc3cccc([N+](=O)[O-])c3)c2=O)cc1OC	44*	11	16
O=C1NC2(CCN(S(=O)(=O)c3ccc(F)c(F)c3)CC2)Nc2ccccc21	-13	-16	-8
CC(=O)CSc1nnc(-c2cnn(-c3ccccc3)c2N)o1	1	-2	-9
O=C(C1CCCC1)N1CCC(c2nc3c(nnn3Cc3ccccc3Cl)c(=O)[nH]2)CC1	39*	19	15
CC1CN(C(=O)c2ccc3ccc(N(C)c4ccc(F)cc4)n3c2)CC(C)O1 (configuration not stated)	.	.	-2
O=[N+]([O-])c1cc(C(F)(F)F)ccc1NCC1COc2ccccc2O1 (configuration not stated)	-169	-16	1
CC(Sc1nc2nn(-c3ccccc3)c(=O)c-2c2n1CCCCC2)C(=O)Nc1ccc(C#N)cc1 (configuration not stated)	33*	16	0
Cc1cc(C(=O)CSc2nc3ccccc3[nH]2)c(C)n1Cc1ccco1	-50	25	50*
CCN1C(=O)C[C@@H](C(=O)NCc2nc(C)no2)[C@@H]1c1ccccc1Cl	-2	-7	-2
Cc1cc(C(=O)N[C@H]2[C@H](O)[C@H](O)C[C@@H]2c2ccccc2C)no1	-1	-10	2
Cc1cc(N)n(-c2nc3ccccc3n2Cc2c(F)cccc2Cl)n1	24	10	9
O=C(c1ccccc1)c1cccc2c1NCC2	20	43*	16
Cc1ccc(C(=O)N2CCCC(Cc3cnc(-c4ncc[nH]4)cn3)C2)cn1 (configuration not stated)	9	-1	3
Cc1oc(-c2[nH]ncc2C(=O)N(C)C)cc1S(=O)(=O)Nc1ccccc1	30*	14	13
O=C(NCc1ccccc1)N1CCN(c2ccc(-c3ccc4c(c3)OCO4)nn2)CC1	4	-10	0
COc1ccc(NCc2nc3ccccc3n2Cc2ccccc2)cc1	-30	9	64*
CC(=O)c1ccccc1NC(=O)Cc1ccc(-c2ccccc2)cc1	-274	-12	-12
NCCn1nc(C2CCN(C(=O)Cc3ccc(F)cc3)C2)c2cccnc21 (configuration not stated)	21	-4	18
COc1ccc(-c2cc3c(=O)n(CC(=O)Nc4ccccc4C)ccn3n2)cc1	31*	6	36*
NC(=O)C[C@H](NC(=O)[C@@H]1CCCN1C(=O)[C@H](Cc1ccccc1)n1c(=O)[nH]c2ccccc2c1=O)C(=O)O	12	2	6
CC(C)NC(=O)Cn1c(C2CC(=O)N(Cc3ccccc3)C2)nc2ccccc21 (configuration not stated)	10	8	14

Screens from PubChem.
